Out of some 2,100 compounds screened, about 670 (32%) were called active. Inconclusive results (about 50%) are left out. The list shows a part of the results. Unmarked numbers belong to inactive results. Calls come from the whole dose curve; as a rule, active = well fitted inhibition curve with a large enough effect; inconclusive = small, poorly fitted or top-dose-only effect; inactive = no such curve, though single readings can be large or run the other way.

We go through 62 molecules from PubChem BioAssay AID1745847 (National Center for Advancing Translational Sciences (NCATS), 2022).
% is set by controls: 0 for no effect and ±100 for the full control effect; potency is the fitted concentration of half-maximal effect.

The nature of the experiment: CMV-Luciferase Counterscreen for Inhibitors of ATXN expression. Note: nearly all actives have a fitted effect of over 55% in size. Conditions: HEK-293 CMV-luciferase reporter, luminescence, 24 h; series mostly up to 57.5 µM. From the text:
PI: Daniel Scoles Ph.D. University of Utah School of Medicine, Salt Lake City, Utah MLPCN Grant: NS073009 Spinocerebellar ataxia type 2 (SCA2) is a multisystem neurodegenerative disease caused by a dominantly acting mutation leading to expansion of a polyQ domain in the ataxin-2 protein (ATXN2). SCA2 patients develop progressive ataxia and later lose function in other neuronal systems. Prominent parkinsonian signs develop in some patients. Like many neurodegenerative disorders, no symptomatic or disease-modifying treatments are known. The primary objective of the proposed research is to identify compounds inhibiting ATXN2 expression and to test them for efficacy in SCA2 mouse models. We have developed a cell-based assay paired with an in vivo mouse model using identical luciferase expression constructs. This approach takes advantage of an ATXN2-luciferase transgene, with the luciferase gene flanked by the upstream and downstream portions of the ATXN2 gene. Here we describe a 5-7 dose quantitative high thoroughput screen (qHTS) for compounds lowering ATXN2 expression. We screened the NIH Molecular Libraries Small Molecule Repository (MLSMR) and NCGC's mechanistically annotated (MIPE) and drug repurposing (NPC) collections of compounds for lowering expression of an ATXN2-luciferase reporter in HEK-293 cells. The assay is a multiplexed cell viability assay to ensure target reduction in the absence of cytotoxicity. Secondary qHTS assays included a CMV-luciferase reporter expressed in HEK-293 cells as well as a biochemical assay using recombinant luciferase to detect inhibitors of the reporter enzyme. Compounds that inhibit ATXN2 expression but is not cytotoxic were selected for confirmatory and secondary screens.
PROTOCOL TABLE (as described by Inglese J, Shamu CE and Guy RK. 2007) SEQUENCE No. (e.g., 1, 2, 3, etc.); PARAMETER (e.g., Cells, Incubation, Reagent, etc.); VALUE; DESCRIPTION. 1; Cells; 4 uL; white, solid bottom, 1536-well Greiner assay plate. 2; Incubation; 2 hr; 37 degree C in 5% humidified CO2. 3; Compounds; 23 nL; Kalypsis pintool (Wako USA) equipped with a 1536-well pin head. 4; Incubation; 24 hr; 37 degree C in 5% humidfified CO2. 5; Reagent; 1 uL; Gly-Phe-7-Amino-4-trifluoromethylcoumarin. 6; Incubation; 30 min; 37 degree C in 5% humidfified CO2. 7; Detection; Fluorescence; Viewlux plate reader (PerkinElmer). 8; Reagent; 3 uL; SteadyGlo luciferase solution (Promega). 9; Incubation; 5 min; room temperature. 10; Detection; Luminescence; ViewLux plate reader (PerkinElmer). NOTES (numbers refer to Sequence numbers above) 1. HEK-293 cells expressing CMV-luciferase reporter (designated as SC cells) were suspended in phenol-red free DMEM and dispensed in assay plates using a Multidrop Combi dispenser (Thermo Fisher Scientific). 2. Assay plates were incubated. Evaporation was prevented by covering assay plates with metal lids containing holes to allow gas diffusion. 3. Compounds were added in a dose response manner with the final concentrations of 57, 11.4, 2.28, 0.46, 0.091, 0.018, 0.0037 uM. Vehicle-only plates, with DMSO being pin-transferred to columns 5-48, were inserted uniformly at the beginning and the end of each library to monitor and record any shifts in assay performance. 5. 125 uM Gly-Phe-7-Amino-4-trifluoromethylcoumarin (MP Biomedicals) working concentration was used at a final concentration of 25 uM. 7. To assess cell viability; the assay plates were read using the ViewLux high-throughput CCD imager (PerkinElmer), wherein single end-point fluorescence measurement was acquired (excitation 405/10; emission 540/25 nm). 8. Detection reagent SteadyGlo Luciferase (Promega) was added to the assay plate. 10. Luminescence is then measured on the ViewLux imager equipped with a clear emission filter using a 2 sec exposure. […]
For orientation: Counterscreens check selectivity or assay interference.
Turning to `COC1C(O)C(C)OC(OC2C(Oc3cccc4c(O)c5c(=O)oc6ccc(C)c7c(=O)oc(c34)c5c67)OC(C)C(O)C2O)C1O` (configuration not stated), the activity change, negative = inhibition is -15.7% [at 11.4 µM].

As for `COc1ccc(CC2C(=O)NC(C)C(=O)N(C)C3C(=O)N(C)C(Cc4ccc(O)c(c4)Oc4ccc(cc4)C3O)C(=O)NC(C)C(=O)NC(C)C(=O)N2C)cc1` (configuration not stated), the Potency is 0.891 µM (active). With `CCC1(OC(=O)CN)C(=O)OCc2c1cc1n(c2=O)Cc2cc3ccccc3nc2-1` (configuration not stated), the activity change, negative = inhibition is -43.6% [at 11.4 µM]. Take `C[C@H]1CCC[C@H](O)CCCCCc2cc(O)cc(O)c2C(=O)O1`: the activity change, negative = inhibition was 13.6% [at 11.4 µM].

As for `C[C@H]1CCC[C@@H](O)CCC/C=C/c2cc(O)cc(O)c2C(=O)O1`, the activity change, negative = inhibition is -23.1% [at 11.4 µM]. For the molecule `CC(C)(C)n1nnnc1C(CCc1ccccc1)N1CCC(n2c(=O)[nH]c3ccccc32)CC1` (configuration not stated), the Potency is 20 µM (active).

For `CSCCC(c1nnnn1-c1c(C)cccc1C)N1CCC2(CC1)C(=O)NCN2c1ccccc1` (configuration not stated), the Potency is 28.2 µM (active). `C[C@]12CC[C@H](O)C[C@H]1CC[C@@H]1[C@@H]2CC[C@]2(C)[C@@H](C3=CC(=O)OC3)CC[C@]12O`: the Potency entry was “inactive”. For `COc1cc2c(cc1OC)C1C(=O)c3ccc4c(c3OC1CO2)CC(C(C)C)O4` (configuration not stated), the Potency is 0.794 µM (active).

As to `Cc1c2ccncc2c(C)c2c1[nH]c1ccccc12`, the Potency is 5.01 µM (active). For `C[C@H]1[C@@H](OS(=O)(=O)O)C[C@@H]2C[C@H]([C@@H](O)c3cc(=O)[nH]c(=O)[nH]3)NC3=NC[C@H]1N32`, the Potency is 14.1 µM (active). As to `O=[N+]([O-])c1ccc(C(c2ccc([N+](=O)[O-])cc2)c2ccc([N+](=O)[O-])cc2)cc1`, the Potency is 17.8 µM (active). With `CC(=O)O[C@H]1[C@H]2O[C@]23[C@@H]2CC[C@]4(O)C[C@@H](O)CC[C@]4(C)C2CC[C@]3(C)[C@H]1c1ccc(=O)oc1` (some centres not stated), the activity change, negative = inhibition was -18.3% [at 11.4 µM].

Take `CCCCCCC(=O)N/N=C/c1c(O)n(CCc2ccccc2)c(=O)[nH]c1=O`: the Potency was 6.31 µM (active).

On to `COc1cc2nc(CN3CC=C(c4ccccc4)CC3)[nH]c(=O)c2cc1OC`, for which the Potency result was “inactive”. On the same count and under the same terms, under `O=C1NC2C(=CC(O)C(O)C2O)c2cc3c(cc21)OCO3` (configuration not stated) stands 0.251 µM (active). As for `CC[C@@]1(O)C(=O)OCc2c1cc1n(c2=O)Cc2cc3c(NC(=O)CN)cccc3nc2-1`, the Potency is 0.0562 µM (active). Same read-out and setting: under `CCn1c(O)c(/C=N/NC(=O)c2ccccc2)c(=O)n(CC)c1=S` stands “inactive”; under `CC(=O)OC1(C)CC(C)C(=O)C(C(O)CC2CC(=O)NC(=O)C2)C1` (configuration not stated), 0.126 µM (active).

Take `CCC1CN2CCc3cc(OC)c(OC)cc3C2CC1CC1NCCc2c1[nH]c1ccc(O)cc21` (configuration not stated): the Potency was 0.0891 µM (active). On the same count and under the same terms, in the case of `CCCCC(=O)N/N=C/c1c(O)n(CCC2=CCCCC2)c(=O)[nH]c1=O` it was 10 µM (active); in that of `CCC(C)OC(=O)c1c(N)n(Cc2cccs2)c2nc3ccccc3nc12` (configuration not stated), 17.8 µM (active). `c1ccc2sc(N3CCNCC3)nc2c1`: the Potency entry was “inactive”. Consider `Cc1ccc(-c2nc(N(C)C3CCN(C)CC3)c3ccccc3n2)cc1`, for which the Potency was 17.8 µM (active).

As to `CC12CCC(O)CC1CCC1C2CCC2(C)C(C3=CC(=O)OC3)CCC12O` (configuration not stated), the Potency entry is “inactive”. Consider `COc1cccc2c1cc([N+](=O)[O-])c1c(C(=O)O)cc3c(c12)OCO3`, for which the Potency entry is “inactive”. Turning to `COc1ccc(C[C@H]2NC[C@H](O)[C@H]2OC(C)=O)cc1`, the Potency is 0.0631 µM (active).

For `COc1cccc(C(c2nnnn2-c2ccc3c(c2)OCCO3)N2CCC(n3c(=O)[nH]c4ccccc43)CC2)c1OC` (configuration not stated), the Potency was 3.16 µM (active). For the molecule `CCCCN=C[C@]12CCC(O)CC1(O)CCC1[C@@H]2CC[C@]2(C)[C@H](C3C=CC(=O)O3)CCC12O` (some centres not stated), the Potency result was “inactive”.

`C=CCCC[C@@H]1OC(=O)CNC(=O)C([C@@H](C)CC)NC(=O)[C@@H]2CCCN2C(=O)C([C@@H](C)CC)OC(=O)[C@H](Cc2ccccc2)N(C)C(=O)[C@H](C(C)C)NC(=O)C1(C)C` (some centres not stated): the Potency was 3.98 µM (active).

`Cc1cccc(C)c1-n1nnnc1C(c1cc2ccccc2o1)N1CCC(n2c(=O)[nH]c3ccccc32)CC1` (configuration not stated): the Potency was 8.91 µM (active). Turning to `Cc1ccc(N2C(=O)NC(=O)/C(=C/C=C/c3ccco3)C2=O)cc1`, the activity change, negative = inhibition is 82.1% [at 11.4 µM]. `COC1C(O)C(C)OC(OC2CCC3(C)C(CCC4C3C(O)CC3(C)C(C5=CC(=O)OC5)CCC43O)C2)C1O` (configuration not stated): the Potency entry was “inactive”.

As to `O=C(CSC1c2ccccc2-c2ccccc21)N/N=C/c1ccccc1O`, the Potency is 3.16 µM (active).

Take `C[C@@H]1C[C@@H]([C@H](O)CC2CC(=O)NC(=O)C2)C(=O)[C@@H](C)C1`: the Potency is 2.82 µM (active). Still for that read-out and setting: in the case of `C[C@H]1C[C@@H](C)C(=O)[C@@H]([C@H](O)CC2CC(=O)NC(=O)C2)C1` it was 0.282 µM (active); in that of `CC12CCC(O)CC1CCC1C2CCC2(C)C(C3=CC(=O)OC3)C(O)CC12O` (configuration not stated), “inactive”.

Turning to `CC1CC(C)CC(C)C(O)C(C#N)=CC=CCC(C2CCCC2C(=O)O)OC(=O)CC(O)C(C)C1` (configuration not stated), the Potency is 0.316 µM (active). For `O=c1[nH]c2ccccc2n1C1CCN(C(CCc2ccccc2)c2nnnn2C2CCCC2)CC1` (configuration not stated), the Potency was 14.1 µM (active).

As for `COc1ccc2c(c1)C(c1ccc(N(CCCl)CCCl)cc1)=NCC2`, the Potency is 22.4 µM (active). `NC(Cc1ccc(F)cc1)c1csc(Nc2ccccn2)n1` (configuration not stated): the Potency entry is “inactive”. With `CCOC(=O)[C@]12Cc3ccsc3[C@H]1N(Cc1ccccc1)C(=O)c1ccccc12`, the Potency is 3.16 µM (active).

As for `C[C@@H]1O[C@@H](O[C@@H]2C=C3CC[C@@H]4C(CC[C@]5(C)[C@@H](c6ccc(=O)oc6)CC[C@]45O)[C@@]3(C)CC2)[C@H](O)[C@H](O)[C@H]1O` (some centres not stated), the Potency result was “inactive”. As to `COc1ccc(CC2NCC(O)C2OC(C)=O)cc1` (configuration not stated), the Potency is 0.316 µM (active). Still for that read-out and setting: under `COc1ccc(N=Cc2c(O)n(-c3ccc(C)cc3)c(=O)[nH]c2=O)cc1` stands “inactive”. For `C1=NCCc2c1[nH]c1ccccc21`, the activity change, negative = inhibition is 110% [at 11.4 µM].

As to `N#Cc1cn(C2OC(CO)C(O)C2O)c2ncnc(N)c12` (configuration not stated), the activity change, negative = inhibition is -77.3% [at 11.4 µM].

For `COc1ccc(CCNCc2ccc(F)cc2)cc1OC`, the activity change, negative = inhibition is -5.47% [at 11.4 µM]. Turning to `CCC(C)N1C(=O)/C(=C\c2cnc(N(C)C)nc2)C(=O)NC1=S` (configuration not stated), the Potency result was “inactive”.

As for `C[C@]12CCC3C(CCC4=CC(O)CC[C@@]43/C=N/O)C1(O)CCC2C1=CC(=O)OC1` (some centres not stated), the Potency entry was “inactive”.

With `C[C@]12CC[C@H](O)C[C@H]1CC[C@@H]1C2CC[C@]2(C)[C@@H](C3=CC(=O)OC3)[C@@H](O)C[C@]12O` (some centres not stated), the activity change, negative = inhibition was -13.9% [at 11.4 µM]. As to `CCC(C)(O)C(=O)OC1C(=O)OC2CC3C(C)=CC(=O)C(O)C3(C)C3C4(O)OCC23C1C(C)C4O` (configuration not stated), the Potency was 0.316 µM (active). Turning to `CCCCCOc1ccc(C)cc1CN(CCCl)CCCl`, the Potency is 15.8 µM (active).

As to `COC(=O)c1nc(-c2ccc3c(n2)C(=O)C(N)=C(OC)C3=O)c(N)c(-c2ccc(OC)c(OC)c2O)c1C`, the Potency is 14.1 µM (active). Turning to `CC(C)CCn1c(N)c(C(=O)NCc2cccs2)c2nc3ccccc3nc21`, the Potency is 14.1 µM (active). Turning to `CC12CCC3C(CCC4(O)CC(O)CCC34C=NO)C1(O)CCC2C1=COC(=O)C1` (configuration not stated), the Potency result is “inactive”. In the case of `CNC(=O)Nc1ccc(C(=O)N/N=C\C23CC[C@@H](O)CC2(O)CC[C@@H]2[C@@H]3CCC3(C)C(C4=CC(=O)OC4)CCC23O)cc1` (some centres not stated), the Potency result was “inactive”. Consider `Clc1ccc2[nH]c3c(c2c1)CCNC3`, for which the activity change, negative = inhibition is -18.6% [at 11.4 µM].

With `CCCCCCC(=O)N/N=C/c1c(O)n(CCCC)c(=S)[nH]c1=O`, the Potency was 12.6 µM (active). In the case of `CC(=O)OC1CC2(O)C3CCC4CC(O)CCC4(C)C3CCC2(C)C1C1=CC(=O)OC1` (configuration not stated), the Potency entry is “inactive”. On the same count and under the same terms, in the case of `CCOC(=O)c1c(N)n(CCN2CCCCC2)c2nc3ccccc3nc12` it was “inactive”. Consider `CC1OC(OC2C(O)CC(OC3C(O)CC(OC4CCC5(C)C(CCC6C5CCC5(C)C(C7=CC(=O)OC7)C(O)CC65O)C4)OC3C)OC2C)CC(O)C1O` (configuration not stated), for which the Potency entry is “inactive”.
